Test results from PubChem BioAssay (NCI).
About 79,000 compounds went through this panel and 15% of them were active in at least one assay; those are over-represented in the sample as a whole. Active and inactive are the calls of the source. Rule as the data show it: active = growth inhibition above about 70%; inactive = the rest.

Experiments:
[1] = NCI Yeast Anticancer Drug Screen. Data for the rad52 strain (AID 147);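 also: 0% = growth of vehicle-treated control cultures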; conditions: S. cerevisiae rad52 mutant growth inhibition, hits give high values
Summary of the method: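 Here a repair-compromised yeast strain receives each compound; its growth is then quantified and normalised to vehicle-only controls.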

[2] = NCI Yeast Anticancer Drug Screen. Data for the wt1 strain (AID 149);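 also: 0% = growth of vehicle-treated wt1 cultures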; conditions: S. cerevisiae wt1 strain (SPY 50644) growth inhibition, hits give high values
Summary of the method: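 The wt1 strain was treated with compounds, and growth was compared with vehicle-treated cultures to give inhibition.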

[3] = NCI Yeast Anticancer Drug Screen. Data for the rad50EPP+ strain (AID 151);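 also: 0% = growth of vehicle-treated control cultures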; conditions: S. cerevisiae rad50 mutant strain, hits give high values
Summary of the method: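 Read-out is yeast growth inhibition relative to vehicle; cells used were the rad50EPP+ strain.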

[4] = NCI Yeast Anticancer Drug Screen. Data for the mgt1 strain (AID 153); conditions: S. cerevisiae mgt1 mutant growth inhibition, hits give high values
Summary of the method: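 Measured: inhibition of mgt1 yeast growth by compound, normalized to vehicle-treated cultures.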

[5] = NCI Yeast Anticancer Drug Screen. Data for the rad50 strain (AID 155);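 also: 0% = growth of vehicle-only cultures of the same strain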; conditions: S. cerevisiae rad50 strain growth inhibition, hits give high values
Summary of the method: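 Cells are treated with compound, grown, and their growth is then scored against vehicle-only cultures of the same repair-deficient yeast strain.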

[6] = NCI Yeast Anticancer Drug Screen. Data for the mec2-1 strain (AID 157); conditions: S. cerevisiae mec2-1 strain, hits give high values
Summary of the method: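 Using mec2-1 yeast: add compound, measure growth, express inhibition versus vehicle-treated cultures.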

[7] = NCI Yeast Anticancer Drug Screen. Data for the rad14 strain (AID 159);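 also: 0% = growth of vehicle-treated control cultures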; conditions: S. cerevisiae rad14 strain growth inhibition, hits give high values
Summary of the method: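 Readout: yeast growth inhibition, referenced to vehicle-only cultures. Strain bears a defined alteration in DNA damage repair.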

[8] = NCI Yeast Anticancer Drug Screen. Data for the sgs1 mgt1 strain (AID 161);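 also: 0% = growth of cultures given vehicle only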; conditions: S. cerevisiae sgs1 mgt1 strain, hits give high values
Summary of the method: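 Compounds are added to genetically altered yeast, and growth is compared with cultures given vehicle alone to give percent inhibition.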

[9] = NCI Yeast Anticancer Drug Screen. Data for the cln2 rad14 strain (AID 165);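 also: 0% = growth equal to vehicle treated cultures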; conditions: S. cerevisiae cln2 rad14 strain, hits give high values
Summary of the method: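 Yeast strain cln2 rad14, bearing defects in cell cycle control and DNA repair, serves as the test system; values reflect growth inhibition compared with vehicle.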

[10] = NCI Yeast Anticancer Drug Screen. Data for the bub3 strain (AID 167); conditions: S. cerevisiae bub3 mutant strain, hits give high values
Summary of the method: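 Part of a panel of yeast mutants defective in DNA damage repair or cell cycle regulation. Each strain is grown with compound, and inhibition is calculated relative to solvent-treated cultures.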

[11] = NCI Yeast Anticancer Drug Screen. Data for the wt2 strain (AID 169);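 also: 0% = growth of vehicle-treated yeast cultures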; conditions: S. cerevisiae wt2 strain growth inhibition, hits give high values
Summary of the method: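 Treated yeast vs. vehicle-treated yeast: growth inhibition determined.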

[12] = NCI Yeast Anticancer Drug Screen. Data for the mlh1 strain (AID 171);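 also: 0% = growth of vehicle-treated control cultures of the same strain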; conditions: S. cerevisiae mlh1 strain growth inhibition, hits give high values
Summary of the method: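 A yeast strain with a defined genetic lesion serves as the test organism. Cultures receive compound or vehicle, and growth is measured.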

[13] = NCI Yeast Anticancer Drug Screen. Data for the sgs1 strain (AID 173);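 also: 0% = growth of vehicle-only control cultures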; conditions: S. cerevisiae sgs1 mutant, hits give high values
Summary of the method: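 A genetically defined yeast mutant is incubated with the test compound, and its growth is compared to that of the same strain given vehicle.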

[14] = NCI Yeast Anticancer Drug Screen. Data for the mlh1 rad18 strain (AID 175); conditions: S. cerevisiae mlh1 rad18 strain growth inhibition, hits give high values
Summary of the method: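 Steps: expose repair-defective yeast to compound; measure growth; express inhibition against vehicle-treated controls.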

[15] = NCI Yeast Anticancer Drug Screen. Data for the rad18 strain (AID 177); conditions: S. cerevisiae rad18 mutant growth inhibition, hits give high values
Summary of the method: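 Measured value is growth inhibition of a yeast strain bearing a DNA repair alteration, referenced to vehicle-treated cells.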

[16] = at 5.0 µM (retest, dose inferred, filed as 0.5)
[17] = at 50.0 µM (retest, dose inferred, filed as 5.0)

Measured: growth inhibition

CCCCCCCSCC1C(=O)C23C(O)C1CCC2C12COC3(O)C(O)C1C(C)(C)CCC2O (stereo unspecified)
inactive: [1]; at 1.2 µM 13% | [1]; at 3.7 µM 14% | [2]; at 1.2 µM 16% | [2]; at 3.7 µM 5% | [3]; at 1.2 µM 26% | [3]; at 3.7 µM 27% | [3]; at 11.0 µM 32% | [3]; at 33.0 µM 28% | [3]; at 100.0 µM 6% | [4]; at 1.2 µM 20% | [4]; at 3.7 µM 20% | [5]; at 1.2 µM 13% | [5]; at 3.7 µM 16% | [5]; [16] -12% | [5]; at 11.0 µM 66% | [6]; at 1.2 µM 23% | [6]; at 3.7 µM 15% | [6]; [16] 2% | [6]; at 11.0 µM 67% | [7]; at 1.2 µM -9% | [7]; at 3.7 µM 5% | [8]; [16] 28% | [9]; [16] 54% | [10]; at 1.2 µM 4% | [10]; at 3.7 µM 9% | [10]; [16] 65% | [11]; at 1.2 µM 14% | [11]; at 3.7 µM 0% | [11]; at 11.0 µM 67% | [12]; at 1.2 µM -1% | [12]; at 3.7 µM 23% | [13]; at 1.2 µM 26% | [13]; at 3.7 µM 19% | [14]; [16] 50% | [15]; at 1.2 µM -1% | [15]; at 3.7 µM 2%
active: [1]; at 11.0 µM 71% | [1]; at 33.0 µM 94% | [1]; at 100.0 µM 85% | [2]; at 11.0 µM 82% | [2]; at 33.0 µM 95% | [2]; at 100.0 µM 90% | [4]; at 11.0 µM 88% | [4]; at 33.0 µM 96% | [4]; at 100.0 µM 89% | [5]; at 33.0 µM 93% | [5]; [17] 74% | [5]; at 50.0 µM 87.5% | [5]; at 100.0 µM 81% | [6]; at 33.0 µM 94% | [6]; [17] 97% | [6]; at 50.0 µM 88.2% | [6]; at 100.0 µM 87% | [7]; at 11.0 µM 84% | [7]; at 33.0 µM 95% | [7]; at 100.0 µM 91% | [8]; [17] 95% | [8]; at 50.0 µM 87.8% | [9]; [17] 97% | [9]; at 50.0 µM 85.8% | [10]; at 11.0 µM 78% | [10]; at 33.0 µM 94% | [10]; [17] 97% | [10]; at 50.0 µM 86.2% | [10]; at 100.0 µM 90% | [11]; at 33.0 µM 95% | [11]; at 100.0 µM 93% | [12]; at 11.0 µM 93% | [12]; at 33.0 µM 95% | [12]; at 100.0 µM 91% | [13]; at 11.0 µM 89% | [13]; at 33.0 µM 95% | [13]; at 100.0 µM 84% | [14]; [17] 94% | [14]; at 50.0 µM 88.8% | [15]; at 11.0 µM 89% | [15]; at 33.0 µM 94% | [15]; at 100.0 µM 87%

CCC(OC(C)=O)C1CC(C(C)C)CCC1C (stereo unspecified)
active: [3]; at 100.0 µM 96% | [4]; at 100.0 µM 82% | [6]; at 100.0 µM 76% | [7]; at 100.0 µM 99% | [9]; [17] 73% | [9]; at 50.0 µM 72.2% | [10]; at 100.0 µM 84% | [13]; at 100.0 µM 95% | [15]; at 100.0 µM 83%
inactive: [1]; at 1.2 µM 1% | [1]; at 3.7 µM 2% | [1]; at 11.0 µM 4% | [1]; at 33.0 µM -73% | [1]; at 100.0 µM 22% | [2]; at 1.2 µM -1% | [2]; at 3.7 µM -1% | [2]; at 11.0 µM -2% | [2]; at 33.0 µM 2% | [2]; at 100.0 µM 44% | [3]; at 1.2 µM 0% | [3]; at 3.7 µM 0% | [3]; at 11.0 µM 15% | [3]; at 33.0 µM 46% | [4]; at 1.2 µM -1% | [4]; at 3.7 µM 0% | [4]; at 11.0 µM 0% | [4]; at 33.0 µM 5% | [5]; at 1.2 µM 4% | [5]; at 3.7 µM -43% | [5]; [16] 3% | [5]; at 11.0 µM 5% | [5]; at 33.0 µM 4% | [5]; [17] 9% | [5]; at 50.0 µM -15.1% | [5]; at 100.0 µM 53% | [6]; at 1.2 µM 2% | [6]; at 3.7 µM 3% | [6]; [16] 4% | [6]; at 11.0 µM 6% | [6]; at 33.0 µM 9% | [6]; [17] 34% | [6]; at 50.0 µM 24.2% | [7]; at 1.2 µM 0% | [7]; at 3.7 µM 0% | [7]; at 11.0 µM 5% | [7]; at 33.0 µM 17% | [8]; [16] -7% | [8]; [17] 39% | [8]; at 50.0 µM 21.8% | [9]; [16] 9% | [10]; at 1.2 µM -2% | [10]; at 3.7 µM -1% | [10]; [16] 0% | [10]; at 11.0 µM -3% | [10]; at 33.0 µM -2% | [10]; [17] 29% | [10]; at 50.0 µM 21.4% | [11]; at 1.2 µM -1% | [11]; at 3.7 µM 7% | [11]; at 11.0 µM 0% | [11]; at 33.0 µM -3% | [11]; at 100.0 µM 40% | [12]; at 1.2 µM 0% | [12]; at 3.7 µM 1% | [12]; at 11.0 µM 4% | [12]; at 33.0 µM 8% | [12]; at 100.0 µM 54% | [13]; at 1.2 µM -1% | [13]; at 3.7 µM 1% | [13]; at 11.0 µM 6% | [13]; at 33.0 µM 18% | [14]; [16] -1% | [14]; [17] 19% | [14]; at 50.0 µM 27.6% | [15]; at 1.2 µM 2% | [15]; at 3.7 µM 2% | [15]; at 11.0 µM 4% | [15]; at 33.0 µM 11%
